Measured values taken from PubChem BioAssay (NCATS).
Results filed as inconclusive are left out. Where a call stands in place of a potency, no number is given. Where a structure was tested more than once in an assay, its records may differ in their call. Calls of active or inactive are those of the source. The call rests on the fitted dose curve; in most records, active means well fitted inhibition curve with a large enough effect; inconclusive means small, poorly fitted or top-dose-only effect; inactive means no such curve, though single readings can be large or run the other way.
Potency means the concentration at half of the fitted maximal effect.

Each compound was assayed against M-phase phosphoprotein 8 (Homo sapiens) (UniProt Q99549) (assay: qHTS Validation Assay for Inhibitors for MPP8 Chromodomain Interactions with Methylated Histone Tails (AID 488949; further: nearly all actives have a fitted effect of over 55% in size)). Conditions: AlphaScreen MPP8 binding to H3K9me3 peptide; series mostly up to 114 µM.
Chain of M-phase phosphoprotein 8 (Homo sapiens) (Q99549 whole entry, looked up): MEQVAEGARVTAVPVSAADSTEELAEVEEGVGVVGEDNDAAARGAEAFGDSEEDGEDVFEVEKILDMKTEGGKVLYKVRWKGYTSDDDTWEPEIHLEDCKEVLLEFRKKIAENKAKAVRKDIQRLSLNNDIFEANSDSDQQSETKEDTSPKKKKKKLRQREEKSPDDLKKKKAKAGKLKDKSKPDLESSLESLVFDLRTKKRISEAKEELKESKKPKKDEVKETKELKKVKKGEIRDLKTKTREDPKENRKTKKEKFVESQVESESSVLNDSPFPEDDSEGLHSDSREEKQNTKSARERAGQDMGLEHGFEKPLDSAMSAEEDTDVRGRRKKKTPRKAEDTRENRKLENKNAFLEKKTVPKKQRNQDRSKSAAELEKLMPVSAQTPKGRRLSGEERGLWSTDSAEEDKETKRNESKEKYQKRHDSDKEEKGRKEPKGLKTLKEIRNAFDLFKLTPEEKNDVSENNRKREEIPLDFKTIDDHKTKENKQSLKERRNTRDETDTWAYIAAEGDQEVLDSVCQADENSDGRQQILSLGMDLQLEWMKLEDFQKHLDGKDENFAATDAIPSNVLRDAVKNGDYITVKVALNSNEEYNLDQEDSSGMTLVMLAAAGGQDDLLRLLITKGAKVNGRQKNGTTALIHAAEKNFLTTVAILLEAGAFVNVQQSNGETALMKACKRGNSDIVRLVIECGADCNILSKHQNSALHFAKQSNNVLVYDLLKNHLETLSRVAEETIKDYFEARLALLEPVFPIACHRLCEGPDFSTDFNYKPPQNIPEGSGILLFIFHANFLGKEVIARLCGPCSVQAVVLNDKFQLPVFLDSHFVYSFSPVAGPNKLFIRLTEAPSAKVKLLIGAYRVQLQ
Description: As our understanding of epigenetics expands, it is becoming clear that players in this field are potential targets for drug development. This area of epigenetic therapy has established applications for the treatment of cancer and neurological diseases. We have been involved in this field for a number of years and have performed high-throughput screens to identify the first small molecule inhibitors of protein methyltransferases. These methyltransferases target multiple substrates, and thus regulate many arms of an epigenetic pathway. The methylation of different substrates often generates docking sites for effector proteins that harbor binding domains (chromo, tudor, PHD, MBT and ANK repeats). It has been proposed that the binding sites generated for different proteins by these post-translational modifcations mediate downstream effects on chromatin. Consistent with this theory, di- and tri-methylation of histone H3K9 facilitates the binding of heterochromatin protein HP1. The HP1 protein harbors a chromodomain that is responsible for the methyl-dependent interaction between HP1 and lysine 9 of histone H3. HP1 was first described in flies as a heterochromatin associated protein that can regulate gene silencing. It harbors a chromodomain that binds H3K9me3. In addition, it harbors a chromoshadow domain that interacts with a large number of proteins that are involved in heterochromatin formation and gene repression. There are three highly related HP1 isoforms. All three variants are associated with pericentric heterochromatin and it is not clear whether they have specific or redundant functions. MPP8 is also involved in the repression of gene in euchromatic regions (unpublished data) and like HP1 its chromodomain binds H3K9me3. MPP8 harbors an ankyrin repeat region that is likely involved in binding and recruiting interacting proteins with transcriptional repressive function, much like the chromoshadow domain of HP1 does. We hypothesize that by inhibiting specific protein-protein interactions we will be able to develop compounds that block a single arm of an epigenetic pathway. The specificity attained by blocking a single protein-protein interaction will be far greater than that attained by blocking the enzyme that regulates one of many interactions. Low-affinity protein-protein interactions (Kd in the single- to double-digit micromolar range) such as those discussed here have been very difficult to assay by traditional techniques such as fluorescence polarization or fluorescence resonance energy transfer. We have developed a sensitive chemiluminescence-based assay (Quinn, et al. 2009), which serves as the starting point for this project. The following is a validation assay to identify lead compounds that can block methyl-dependent protein-protein interactions (specifically MPP8), which can be used as probes to analyze these methyl-driven interactions and perhaps even developed into targeted epigenetic therapies. Assay Provider: Mark T. Bedford, MD Anderson Screening Center PI: Austin, C.P. Screening Center: NIH Chemical Genomics Center [NCGC]
To each well, 2 uL of MPP8 protein (final 50 nM) and 1 uL biotinylated histone peptide trimethylated at Lys9 [b-H3(1-18)K9me3] (final 50 nM) was added in 1x PBS buffer, pH 7.4, containing 0.01% Tween-20 using a nanoliter dispenser. Formation of a protein-peptide complex proceeded at room temperature for 30 min. A Kalypsys pin-tool was employed to transfer 23 nL of library compound solution in DMSO to each well. Aurintricarboxylic acid (ATA) was used as an intraplate control with a 12-point titration in duplicate. Following a 30 min incubation of the protein-peptide complex with compounds at room temperature, a mixture of 40 ug/mL each streptavidin-coated donor and nickel chelate acceptor AlphaScreen beads (final 10 ug/mL) was added in a 1 uL dispense for a final volume of 4 uL. Plates were incubated protected from the light for 30 min at room temperature. […]
C/C=C(/C)C(=O)O[C@H]1C(C)=C2C([C@@H]1OC(=O)CCCCCCC)[C@@](C)(OC(C)=O)C[C@@H](OC(=O)CCC)[C@@]1(O)[C@H]2OC(=O)[C@@]1(C)O (stereo not given in full) was tested, and the Potency was “inactive”.
For C[C@]12CC[C@H](OS(=O)(=O)O)CC1=CCC1C2CC[C@]2(C)C(=O)CC[C@@H]12 (stereo not given in full), the Potency was “inactive”.
COC(=O)C(N)CCCN=C(N)N[N+](=O)[O-] (stereo not given) was tested, and the Potency was “inactive”.
In the case of COc1ccc2c(c1O)-c1cccc3c1C(C2)N(C)CC3 (stereo not given), the Potency was 44.7 µM (active).
In the case of C[C@]12CC[C@@H](O)CC1CCC1C2CC[C@]2(C)C(=O)CC[C@@H]12 (stereo not given in full), the Potency was “inactive”.
In the case of CCCN1CCCC(c2cccc(O)c2)C1 (stereo not given), the Potency was “inactive”.
In the case of N.N.N.N.N.N.N.N.N.N.N.N.N.N.O.O.[Cl-].[Cl-].[Cl-].[Cl-].[Cl-].[Cl-].[Ru].[Ru].[Ru], the Potency was 10 µM (active).
For C[C@@H]1O[C@@H](O[C@H]2C[C@@H](O)[C@]3(CO)[C@H]4[C@H](O)C[C@]5(C)[C@@H]([C@@H]6COC(=O)C6)CC[C@]5(O)[C@@H]4CC[C@]3(O)C2)[C@H](O)[C@H](O)[C@H]1O, the Potency was “inactive”.
In the case of CC1Cc2cc3c(cc2C(c2ccc(N)cc2)=NN1)OCO3 (stereo not given), the Potency was 56.2 µM (active).
For COc1ccc2c3c1O[C@H]1C(=O)CC[C@@]4(O)C(C2)N(CC2CC2)CCC314 (stereo not given in full), the Potency was “inactive”.
CC[C@@H](CO)NC(=O)[C@H]1C=C2c3cccc4c3c(cn4C)C[C@H]2N(C)C1 was tested, and the Potency was “inactive”.
CCCN1CCc2cccc3c2C1Cc1ccc(O)c(O)c1-3 (stereo not given) was tested, and the Potency was 20 µM (active).
In the case of CCCN1CCC[C@@H]2Cc3n[nH]cc3C[C@H]21, the Potency was “inactive”.
For CCC(CO)NC(=O)[C@@H]1C=C2c3cccc4[nH]cc(c34)C[C@H]2N(C)C1 (stereo not given in full), the Potency was “inactive”.
With COc1cc(C[C@@H](C)N)c(OC)cc1I the Potency was “inactive”.
With C[C@]12CC[C@H]3[C@@H](CCC4C[C@H](O)CC[C@@]43C)[C@@H]1CC[C@@H]2O (stereo not given in full) the Potency was “inactive”.
CCCN1CCc2cc(O)cc3c2C1Cc1ccc(O)c(O)c1-3 (stereo not given) was tested, and the Potency was 31.6 µM (active).
In the case of CCCN1CCC[C@@H](c2cccc(C#N)c2)C1, the Potency was “inactive”.
In the case of CN1CCC23CCCC[C@H]2C1Cc1ccc(O)cc13 (stereo not given in full), the Potency was “inactive”.
In the case of COc1cc(C=C(C#N)C#N)cc(O)c1O, the Potency was 39.8 µM (active).
With C=CCN1CC[C@@]2(C)c3cc(O)ccc3CC1[C@@H]2C the Potency was “inactive”.
In the case of O=C(O)C1C2CCC(O2)C1C(=O)O (stereo not given), the Potency was “inactive”.
For CCN1C[C@]2(C)CC[C@H](O)[C@@]34[C@@H]5C[C@@H]6[C@@H](OC)C[C@@](O)(C5[C@H]6O)[C@@H](C[C@@H]23)[C@@H]14, the Potency was “inactive”.
With C#CCN(C)C(C)Cc1ccccc1 (stereo not given) the Potency was “inactive”.
For NC(Cn1ccc(=O)[nH]c1=O)C(=O)O (stereo not given), the Potency was “inactive”.
For CCNC(=O)[C@H]1O[C@@H](n2cnc3c(N)ncnc32)[C@H](O)[C@H]1O, the Potency was “inactive”.
With CCCN(CCC)C(=O)Cc1c(-c2ccc(Cl)cc2)nc2c(Cl)cc(Cl)cn12 the Potency was “inactive”.
For CCc1c(C(=O)OC)ncc2[nH]c3cc(OC)c(OC)cc3c12, the Potency was “inactive”.
In the case of C[C@H]1C2Cc3ccc(O)cc3[C@]1(C)CCN2CC1CC1, the Potency was “inactive”.
CCCC[N+]1(C)C2CC(OC(=O)C(CO)c3ccccc3)CC1C1OC12 (stereo not given) was tested, and the Potency was “inactive”.
With CCCCN1C2CCC1CC(OC(c1ccc(F)cc1)c1ccc(F)cc1)C2 (stereo not given) the Potency was “inactive”.
For O=C(OC1CCN(CCCl)CC1)C(c1ccccc1)c1ccccc1, the Potency was “inactive”.
For Oc1cc2c(cc1O)[C@H]1c3ccccc3CNC1CC2 (stereo not given in full), the Potency was 25.1 µM (active).
In the case of C[C@H]1OC[C@@H](C[N+](C)(C)C)O1, the Potency was “inactive”.
CC(C)(O)C1C2OC(=O)C1[C@]1(O)C[C@H]3O[C@]34C(=O)O[C@H]2[C@]14C (stereo not given in full) (tested in a mixture with another compound) was tested, and the Potency was “inactive”.
In the case of C[C@]12CC[C@H](O)CC1=CCC1C2CC[C@]2(C)C(=O)CC[C@@H]12 (stereo not given in full), the Potency was “inactive”.
COc1cc(OC)c(/C=C2/C(=O)Nc3ccccc32)c(OC)c1 was tested, and the Potency was 12.6 µM (active) and inactive.
In the case of N#CC(=Cc1ccc(O)c(O)c1)C(N)=S, the Potency was 44.7 µM (active).
With Oc1ccc2c3c1O[C@H]1[C@@H](O)CC[C@@]4(O)C(C2)N(CC2CCC2)CCC314 (stereo not given in full) the Potency was “inactive”.
With C=CCN1CCc2cccc3c2C1Cc1ccc(O)c(O)c1-3 (stereo not given) the Potency was 6.31 µM (active).
